High-throughput results: PubChem, National Center for Advancing Translational Sciences (NCATS)
IL1B secr inh: blocks inflammasome-driven IL-1 beta release | THP-1 LPS/ATP IL-1B secretion, AlphaLISA, 16 h; active compounds read low | activity change, % at 57.5 µM | 4.7% of 360,000 active; in the data active means activity change below about -50%; inconclusive means mostly about -30% to -49%
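Secreted IL-1B measured by AlphaLISA bead assay after 16 h compound exposure of THP-1 cells; compounds (final up to 57.5 uM) added 1 h before LPS (250 ng/mL) and ATP (1.25 mM) stimulation; lower signal means less secretion.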
TDP1 cell noCPT: qHTS for Inhibitors of human tyrosyl-DNA phosphodiesterase 1 (TDP1): qHTS in cells in absence of CPT | DT40 Tdp1-/- hTDP1 cells, no CPT, ATP luminescence, 48 h | Potency, µM (highest dose often 46.2 µM), for inactives: at the highest dose activity change, negative = growth inhibition, actives largely listed as inhibitors | 15% of 420,000 active | AID 686978, 2013; further: potency means the concentration at half of the fitted maximal effect; nearly all actives have a fitted effect of over 55% in size
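A cellular qHTS used chicken DT40 cells lacking endogenous Tdp1 but carrying stably transfected human TDP1. Compounds were applied without camptothecin, and cell growth kinetics were judged by ATP-dependent luminescence after ≥48 hr.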
HT1080 IDH1KD tx: toxicity to HT-1080 IDH1 knockdown cells (counter line); HT-1080 IDH1 knockdown viability, ATP luminescence, 48 h; 2% of 360,000 active; Potency, µM (highest dose often 46.1 µM), without a hit: top-dose activity, negative = toxicity, most hits filed as cytotoxic;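 further: potency means the concentration at half of the fitted maximal effect; 0% = DMSO wells and -100% = cell-free medium wells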
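Cytotoxicity counter-line: IDH1KD HT-1080, 48 h, CellTiter-Glo. Curves classed by r2, magnitude and activity.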
DT40 TDP1 CPT: DT40-hTDP1 cell growth loss with CPT; chicken DT40 Tdp1-/-;hTDP1 cells + 20 nM CPT, ATP luminescence, 48 h; Potency, µM (titrated, usually from 46.2 µM), for the others: top-dose activity change, negative = growth inhibition, actives largely listed as inhibitors; 12% of 420,000 active; further: potency means the concentration at half of the fitted maximal effect; nearly all actives have a fitted effect of over 55% in size
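Cell growth measured by CellTiter-Glo luminescence after a minimum 48 h, 37 C compound exposure with 20 nM CPT in Tdp1-knockout DT40 cells stably expressing hTDP1, seeded 400/well; qHTS titration format.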
ALOX12 inh: blocks human arachidonate 12S-lipoxygenase | Potency, µM (top dose mostly 108 µM), without a hit: top-dose activity change, negative = inhibition, most hits filed as inhibitors | 1.1% of 580,000 active | purified 12hLO, xylenol orange hydroperoxide absorbance; further: potency means the concentration at half of the fitted maximal effect
Target sequence (P18054 whole entry, looked up): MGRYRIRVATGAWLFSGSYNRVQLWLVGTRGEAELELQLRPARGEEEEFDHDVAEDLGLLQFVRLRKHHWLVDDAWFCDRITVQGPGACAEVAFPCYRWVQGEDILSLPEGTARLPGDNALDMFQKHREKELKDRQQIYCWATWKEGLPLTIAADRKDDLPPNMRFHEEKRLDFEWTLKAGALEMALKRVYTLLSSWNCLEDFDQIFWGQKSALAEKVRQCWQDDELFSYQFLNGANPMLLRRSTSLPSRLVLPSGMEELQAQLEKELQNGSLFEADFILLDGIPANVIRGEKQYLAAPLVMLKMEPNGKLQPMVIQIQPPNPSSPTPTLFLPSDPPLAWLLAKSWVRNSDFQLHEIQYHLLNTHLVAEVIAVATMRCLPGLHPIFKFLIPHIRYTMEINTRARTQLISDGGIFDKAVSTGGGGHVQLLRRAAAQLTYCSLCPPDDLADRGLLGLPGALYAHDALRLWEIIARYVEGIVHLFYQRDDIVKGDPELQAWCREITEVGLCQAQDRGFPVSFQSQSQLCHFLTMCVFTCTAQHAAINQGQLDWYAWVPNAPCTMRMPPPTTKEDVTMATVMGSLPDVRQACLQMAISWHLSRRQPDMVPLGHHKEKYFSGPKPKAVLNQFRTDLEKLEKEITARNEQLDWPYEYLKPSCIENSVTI
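Hydroperoxide product was detected by ferrous iron/xylenol orange as the 573 to 405 nm absorbance ratio. Arachidonic acid at 40 uM (final) was turned over for 30 min at room temperature by 150 nM human 12hLO, pH 7.0 Hepes buffer, after 15 min compound preincubation.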
HT1080NT lethal: kills 2HG-producing HT-1080-NT fibrosarcoma cells; HT-1080-NT fibrosarcoma viability, CellTiter-Glo ATP luminescence, 48 h; Potency, µM (doses to about 46.1 µM), for inactives: at the highest dose activity, negative = less viability, usual class: cytotoxic; 1.6% of 360,000 active;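 further: NT is the 2HG producing partner of a matched IDH1 knockdown line; potency means the concentration at half of the fitted maximal effect; 0% = DMSO-treated cells and -100% = media-only wells without cells; nearly all actives have a fitted effect of over 55% in size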
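Compounds were tested in concentration-response format on HT-1080-NT cells for 48 hours at 37 degrees C. Cell viability came from CellTiter-Glo luminescence; curves were classified by r2, response magnitude and activity.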
* hit, by the source's call; u = inconclusive; x = no result given; [ ] = remark or other dose. Many of the other results were omitted from the sample, so hits are more common in it than they were. Unless noted, the call rests on the fitted dose curve; in most records, active means well fitted curve in the direction sought with a large enough effect; inconclusive means small, poorly fitted or top-dose-only effect, or another doubt; inactive means no such curve, though single readings can be large; an effect the other way counts as inactive or inconclusive. Unless noted, on the % scale 0 is the no-effect control and ±100 the full control effect.

SMILES	IL1B secr inh	TDP1 cell noCPT	HT1080 IDH1KD tx	DT40 TDP1 CPT	ALOX12 inh	HT1080NT lethal
CCN(CC(=O)NC(=O)NCc1ccco1)Cc1nc2ccccc2c(=O)[nH]1	7	4.6µM*	-3%	4.6µM*	25%	-3%
O=C(CCC1N=C2c3ccccc3N=C(SCc3cccc(F)c3)N2C1=O)NCCc1ccccc1 (stereo not drawn)	x	u	x	21µM*	u	x
CCC(=O)Nc1ccc(S(=O)(=O)N2CCOCC2)cc1	23	-7%	6%	-8%	14%	8%
Cc1nonc1C(=O)N/N=C/c1ccc(O)cc1O	142	3.7µM*	2.1µM*	3.3µM*	2%	u
Cn1c(=O)c([N+](=O)[O-])c(NCC(O)c2ccccc2)c2ccccc21 (stereo not drawn)	17	18µM*	2%	u	-14%	-1%
Cc1cc(OCC(=O)c2ccc3c(c2)N(CC(=O)NCC2CCCO2)C(=O)CO3)ccc1C(C)C (stereo not drawn)	x	x	x	x	-3%	x
CCNC(=O)NC1(CCOC)CCN(C(=O)Cc2cccc(OC)c2)CC1	x	x	x	x	12%	x
CN(CC(=O)Nc1ccc(F)cc1)C(=O)c1cc(-c2ccco2)nc2ccccc12	-14	u	-19%	-6%	14µM*	-9%
O=S(=O)(c1ccc(Cl)nc1)N1CCC(Cc2ccccc2)CC1	19	8%	-1%	7%	47%	11%
COC(=O)[C@]12CCCCC=C1N(CCC1=CCCCC1)C(=O)[C@H](CC(=O)NCCc1ccccc1OC)C2	-52*	u	u	16µM*	1%	u
O=C1CCCN1CCCNC(=S)Nc1ccccc1	14	1%	10%	7%	28µM*	-2%
CCN(Cc1cc(OC)c(OC)c(OC)c1)C(=S)Nc1cccc(SC)c1	40	23µM*	-22%	u	338%	-20%
COc1cc2c(cc1OC)[C@H](C)N(C(=O)NCc1ccccc1)CC2	20	7.3µM*	21µM*	23µM*	10%	u
C/[N+]([O-])=C\c1coc2ccccc2c1=O	-6	-15%	-2%	7%	156%	-1%
COc1ccc(NC(=O)c2c(C(=O)Nc3ccccc3)sc3nc(C)cc(=O)n23)cc1	x	-7%	x	-18%	-24%	x
C[C@H](NCc1ccc(OCc2cccc(F)c2)cc1)C(N)=O	x	x	x	x	-25%[57.4 µM]	x
CCCN(Cc1ccccc1)C(=O)CCc1cccs1	x	x	x	x	-7%	x
COc1ccc(-c2n[nH]c(=S)n2-c2ccc(Br)cc2)cc1OC	15	2%	5%	7%	16µM*	-4%
Cc1cc(SCC(=O)NC(=O)NCc2ccco2)nc2c(C)cccc12	15	29µM*	u	u	22µM*	-27%
Cc1cc(-c2ccccc2)n2ncc(-c3ccccc3)c2n1	-10	-22%	-13%	-17%	19%	-20%
CCNC(=O)NC(=O)CN(C)Cc1cc(C)c(OC)c(C)c1	x	x	x	x	0%	x
